Assay results reported in PubChem BioAssay AID1159580 (chemical genetic matrix, 2015).
The campaign covered roughly 5,500 compounds. About 2,000 (36%) were called active. Not shown: some 18% with an inconclusive outcome. No stated cut-off is given here; in the data, active means normalized growth mostly below about 0.91 (no sharp cut-off); inconclusive means no clear call, values can overlap the other calls; inactive means mostly above about 0.92. This is one part of the list.

Experiment: chemical genetic growth profiling, strain panel (AID 1159580);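 further: tested at 20 µM; growth read once vehicle control cultures reached saturation at 30 °C; 1 = growth at the plate median or of vehicle wells; lower values mean less growth of the strain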
Conditions: growth OD

Measured: normalized growth

C[C@H]1OC(n2cc(F)c(=O)[nH]c2=O)C(O)[C@@H]1O (stereo partly specified)
inactive: S. cerevisiae deletion strains, locus YAL013W, strain DEP1, active compounds read low 1 | S. cerevisiae deletion strains, locus YBR021W, strain FUR4, active compounds read low 1 | S. cerevisiae deletion strains, locus YBR229C, strain ROT2, active compounds read low 1.01 | S. cerevisiae deletion strains, locus YCL029C, strain bik1, active compounds read low 0.973 | S. cerevisiae deletion strains, locus YDL035C, strain GPR1, active compounds read low 1 | S. cerevisiae deletion strains, locus YDL074C, strain BRE1, active compounds read low 1.02 | S. cerevisiae deletion strains, locus YDL101C, strain DUN1, active compounds read low 1 | S. cerevisiae deletion strains, locus YDL134C, strain PPH21, active compounds read low 1 | S. cerevisiae deletion strains, locus YDL185W, strain tfp1, active compounds read low 0.97 | S. cerevisiae deletion strains, locus YDL192W, strain arf1, active compounds read low 0.97 | S. cerevisiae deletion strains, locus YDR101C, strain arx1, active compounds read low 1 | S. cerevisiae deletion strains, locus YDR150W, strain NUM1, active compounds read low 0.982 | S. cerevisiae deletion strains, locus YDR162C, strain NBP2, active compounds read low 1.04 | S. cerevisiae deletion strains, locus YDR318W, strain mcm21, active compounds read low 0.973 | S. cerevisiae deletion strains, locus YDR388W, active compounds read low 0.986 | S. cerevisiae deletion strains, locus YDR502C, strain sam2, active compounds read low 1 | S. cerevisiae deletion strains, locus YEL061C, strain CIN8, active compounds read low 1 | S. cerevisiae deletion strains, locus YER110C, active compounds read low 0.948 | S. cerevisiae deletion strains, locus YER155C, strain BEM2, active compounds read low 0.995 | S. cerevisiae deletion strains, locus YER167W, strain BCK2, active compounds read low 0.989 | S. cerevisiae deletion strains, locus YGL078C, strain dbp3, active compounds read low 0.979 | S. cerevisiae deletion strains, locus YGL086W, strain mad1, active compounds read low 0.957 | S. cerevisiae deletion strains, locus YGL248W, strain PDE1, active compounds read low 1.01 | S. cerevisiae deletion strains, locus YGR078C, strain PAC10, active compounds read low 1.02 | S. cerevisiae deletion strains, locus YGR135W, strain pre9, active compounds read low 1 | S. cerevisiae deletion strains, locus YGR229C, strain SMI1, active compounds read low 1.03 | S. cerevisiae deletion strains, locus YGR252W, strain gcn5, active compounds read low 1.01 | S. cerevisiae deletion strains, locus YHR030C, strain SLT2, active compounds read low 0.996 | S. cerevisiae deletion strains, locus YHR079C, strain IRE1 (second series), active compounds read low 0.985 | S. cerevisiae deletion strains, locus YHR094C, strain hxt1, active compounds read low 0.968 | S. cerevisiae deletion strains, locus YHR129C, strain ARP1, active compounds read low 1 | S. cerevisiae deletion strains, locus YHR200W, strain rpn10, active compounds read low 0.969 | S. cerevisiae deletion strains, locus YIL066C, strain RNR3, active compounds read low 0.99 | S. cerevisiae deletion strains, locus YIL073C, strain SPO22, active compounds read low 0.894 | S. cerevisiae deletion strains, locus YIL125W, strain kgd1, active compounds read low 0.973 | S. cerevisiae deletion strains, locus YIR030C, strain dcg1, active compounds read low 0.982 | S. cerevisiae deletion strains, locus YJL095W, strain BCK1, active compounds read low 1.04 | S. cerevisiae deletion strains, locus YJL134W, strain LCB3, active compounds read low 1.01 | S. cerevisiae deletion strains, locus YJL168C, strain set2, active compounds read low 0.993 | S. cerevisiae deletion strains, locus YJL187C, strain SWE1 (second series), active compounds read low 1.01 | S. cerevisiae deletion strains, locus YJR043C, strain POL32, active compounds read low 0.993 | S. cerevisiae deletion strains, locus YJR075W, strain HOC1, active compounds read low 1.01 | S. cerevisiae deletion strains, locus YKL009W, strain mrt4, active compounds read low 0.959 | S. cerevisiae deletion strains, locus YKL068W, active compounds read low 0.98 | S. cerevisiae deletion strains, locus YKL085W, strain MDH1 (second series), active compounds read low 0.981 | S. cerevisiae deletion strains, locus YKL085W, strain MDH1, active compounds read low 0.981 | S. cerevisiae deletion strains, locus YKL190W, strain CNB1, active compounds read low 1 | S. cerevisiae deletion strains, locus YKR001C, strain vps1, active compounds read low 0.966 | S. cerevisiae deletion strains, locus YLR039C, strain RIC1, active compounds read low 0.994 | S. cerevisiae deletion strains, locus YLR058C, strain SHM2, active compounds read low 0.993 | S. cerevisiae deletion strains, locus YLR102C, strain apc9, active compounds read low 0.983 | S. cerevisiae deletion strains, locus YLR262C, strain YPT6, active compounds read low 1 | S. cerevisiae deletion strains, locus YLR268W, strain sec22, active compounds read low 0.995 | S. cerevisiae deletion strains, locus YLR330W, strain CHS5, active compounds read low 0.994 | S. cerevisiae deletion strains, locus YLR342W, strain FKS1 (second series), active compounds read low 0.991 | S. cerevisiae deletion strains, locus YLR371W, strain rom2, active compounds read low 0.961 | S. cerevisiae deletion strains, locus YLR418C, strain cdc73, active compounds read low 1.05 | S. cerevisiae deletion strains, locus YML016C, strain PPZ1, active compounds read low 1 | S. cerevisiae deletion strains, locus YML032C, strain rad52, active compounds read low 0.951 | S. cerevisiae deletion strains, locus YML124C, strain tub3, active compounds read low 0.974 | S. cerevisiae deletion strains, locus YMR078C, strain ctf18, active compounds read low 0.945 | S. cerevisiae deletion strains, locus YMR223W, strain ubp8, active compounds read low 0.975 | S. cerevisiae deletion strains, locus YMR263W, strain SAP30, active compounds read low 1.02 | S. cerevisiae deletion strains, locus YMR307W, strain GAS1, active compounds read low 0.977 | S. cerevisiae deletion strains, locus YNL067W, strain RPL9B, active compounds read low 1.02 | S. cerevisiae deletion strains, locus YNL128W, strain TEP1, active compounds read low 1.01 | S. cerevisiae deletion strains, locus YNL153C, strain GIM3, active compounds read low 1.02 | S. cerevisiae deletion strains, locus YNL233W, strain BNI4, active compounds read low 1.02 | S. cerevisiae deletion strains, locus YNL250W, strain rad50, active compounds read low 0.984 | S. cerevisiae deletion strains, locus YNL271C, strain bni1, active compounds read low 0.988 | S. cerevisiae deletion strains, locus YNL298W, strain CLA4, active compounds read low 0.963 | S. cerevisiae deletion strains, locus YNL307C, strain MCK1, active compounds read low 0.967 | S. cerevisiae deletion strains, locus YNL322C, strain KRE1, active compounds read low 0.998 | S. cerevisiae deletion strains, locus YNR052C, strain pop2, active compounds read low 0.958 | S. cerevisiae deletion strains, locus YOL006C, strain TOP1, active compounds read low 1.03 | S. cerevisiae deletion strains, locus YOL012C, strain htz1 1.08 | S. cerevisiae deletion strains, locus YOL147C, strain pex11, active compounds read low 0.982 | S. cerevisiae deletion strains, locus YOR061W, strain CKA2, active compounds read low 1.01 | S. cerevisiae deletion strains, locus YOR069W, strain VPS5, active compounds read low 1 | S. cerevisiae deletion strains, locus YOR136W, strain idh2, active compounds read low 0.983 | S. cerevisiae deletion strains, locus YOR144C, strain elg1, active compounds read low 0.965 | S. cerevisiae deletion strains, locus YOR184W, strain ser1, active compounds read low 0.921 | S. cerevisiae deletion strains, locus YOR316C, strain cot1, active compounds read low 0.974 | S. cerevisiae deletion strains, locus YPL055C, strain LGE1, active compounds read low 1.02 | S. cerevisiae deletion strains, locus YPL241C, strain CIN2, active compounds read low 0.996 | S. cerevisiae deletion strains, locus YPR119W, strain clb2, active compounds read low 0.985 | S. cerevisiae deletion strains, locus YPR141C, strain kar3, active compounds read low 0.974 | S. cerevisiae deletion strains, locus YPR163C, strain tif3, active compounds read low 0.964 | S. cerevisiae deletion strains, locus YPR167C, strain met16, active compounds read low 0.988 | S. cerevisiae deletion strains, strain wtn01, active compounds read low 0.994 | S. cerevisiae strains, strain wild type, active compounds read low 1
